Inconclusive results are not listed. Activity calls are given as the source filed them. Calls follow the shape of the dose curve; as a rule, active = well fitted curve in the direction sought with a large enough effect; inconclusive = small, poorly fitted or top-dose-only effect, or another doubt; inactive = no such curve, though single readings can be large; an effect the other way counts as inactive or inconclusive.
Assays:
[1] = target: Glutathione peroxidase 1 (Homo sapiens) (UniProt P07203); test: Primary qHTS Assay for Inhibitors of Recombinant Selenoprotein Glutathione Peroxidase 1 (GPX1) (AID 1845191); also: nearly all actives have a fitted effect of over 65% in size; as to activity, negative = inhibition: % is scaled to controls: 0 for no effect and ±100 for the full control effect
How it was run: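 GR-coupled assay: compounds preincubated 30 min at room temperature with GPX1, then reaction started with CHP; final 10 nM GPX1, 1 mM GSH, 0.5 mM CHP, 0.5 mM NADPH, 100 nM GR, 0.01% BSA, pH 7.5 Tris buffer. NADPH fluorescence (340/450 nm) read at 0 and 15 min.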

[2] = target: Phospholipid hydroperoxide glutathione peroxidase GPX4 (Homo sapiens) (UniProt P36969); test: Primary qHTS Assay for Inhibitors of Recombinant Selenoprotein Glutathione Peroxidase 4 (GPX4) (AID 1845192); also: nearly all actives have a fitted effect of over 65% in size; as to activity change, negative = inhibition: series mostly up to about 50 µM; % is scaled to controls: 0 for no effect and ±100 for the full control effect
How it was run: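 GR-coupled assay: recombinant GPX4 preincubated 30 min with compound at room temperature; final 200 nM GPX4, 1 mM GSH, 0.5 mM cumene hydroperoxide, 0.5 mM NADPH, 100 nM GR, 0.01% BSA, pH 7.5 Tris. NADPH fluorescence (340/450 nm) read at 0 and 15 min.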

[3] = target: Luciferin 4-monooxygenase (Photinus pyralis) (UniProt P08659); test: Primary firefly luciferase (FLuc) qHTS assay for identification of artifact compounds. (AID 1845220); also: nearly all actives have a fitted effect of over 60% in size; also: potency is read from the fitted curve at half-maximal effect;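 as to activity change, negative = inhibition: series mostly up to about 54 µM; plate controls were DMSO vehicle for no effect and no enzyme for full effect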
How it was run: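 Titrated compounds were incubated 15 min at RT, protected from light, with luciferin and ATP at 10 uM; reaction started with 10 nM FLuc, luminescence imaged at 5 min, and concentration-response fitted by Hill equation.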

[4] = system: Nanoluciferase (engineered Oplophorus gracilirostris luciferase); test: Primary Nanoluciferase (NLuc) qHTS assay for identification of artifact compounds. (AID 1845222);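 also: NLuc secreted into diluted conditioned medium of S16 cells; series mostly up to about 54 µM; 0% = DMSO and -100% = no enzyme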
How it was run: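 qHTS format, against NLuc in S16 cell-conditioned medium. Nano-Glo substrate 1:100 was added after 15 min at room temperature. Luminescence was taken after a further 5 min.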

[5] = Primary fluorescence-based thiol-reactive (MSTI) qHTS assay for identification of artifact compounds. (AID 1845221);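 also: series mostly up to about 54 µM; thiol-reactive compounds lower the probe fluorescence signal; nearly all actives have a fitted effect of over 65% in size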
How it was run: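 Curve-fitted percent inhibition (4-parameter Hill) derived from fluorescence, Ex 525/Em 598 nm, scaled with Acetyl-MSTI and MSTI; 1 h incubation at room temperature.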

Chain of Glutathione peroxidase 1 (Homo sapiens) (P07203 whole entry, looked up): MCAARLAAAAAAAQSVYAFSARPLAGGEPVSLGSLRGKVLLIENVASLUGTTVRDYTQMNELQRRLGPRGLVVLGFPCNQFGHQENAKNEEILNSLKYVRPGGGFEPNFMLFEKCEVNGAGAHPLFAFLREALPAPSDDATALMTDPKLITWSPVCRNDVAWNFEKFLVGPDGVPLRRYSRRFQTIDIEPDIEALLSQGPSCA
Chain of Phospholipid hydroperoxide glutathione peroxidase GPX4 (Homo sapiens) (P36969 whole entry, looked up): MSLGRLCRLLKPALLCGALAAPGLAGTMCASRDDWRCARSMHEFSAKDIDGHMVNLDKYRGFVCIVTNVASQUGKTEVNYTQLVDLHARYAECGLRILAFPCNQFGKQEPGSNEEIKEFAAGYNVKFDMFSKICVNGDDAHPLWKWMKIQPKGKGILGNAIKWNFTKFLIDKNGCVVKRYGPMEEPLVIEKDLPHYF

C[C@H]1[C@H](C)CC[C@]2(C(=O)O[C@@H]3O[C@H](CO)[C@@H](O)[C@H](O)[C@H]3O)CC[C@]3(C(=O)O)C(=CCC4[C@@]5(C)CC[C@H](O[C@@H]6O[C@H](CO)[C@@H](O)[C@H](O)[C@H]6O)C(C)(C)C5CC[C@]43C)[C@H]12 (some centres undefined)
inactive: Potency [1] | Potency [2] | outcome [3] inactive [at 11.6 µM] | activity, negative = inhibition [4] -1.27% [at 11.6 µM]

C=C1C(=O)OC2CC(C)=C(C(C)CCCO[C@@H]3O[C@H](CO)[C@@H](O)[C@H](O)[C@H]3O)C(O)C12 (some centres undefined)
inactive: Potency [1] | Potency [2] | Potency [3] | Potency [4]

C[C@@H]1O[C@@H](O[C@H]2[C@H](O[C@H]3[C@H](O[C@H]4CC[C@@]5(C)C(CC[C@]6(C)C5CC=C5[C@@H]7CC(C)(C(=O)O)C[C@@H](O)[C@]7(C)CC[C@]56C)[C@@]4(C)CO)O[C@H](C(=O)O)[C@@H](O)[C@@H]3O)O[C@H](CO)[C@H](O)[C@@H]2O)[C@H](O)[C@H](O)[C@H]1O (some centres undefined)
inactive: Potency [1] | Potency [2] | activity change, negative = inhibition [3] 0.24% [at 11.6 µM] | activity, negative = inhibition [4] -2.21% [at 11.6 µM]

COc1ccc2c(c1O)OC[C@H]1c3ccc(O)cc3O[C@@H]21
inactive: Potency [1] | Potency [2] | Potency [3] | Potency [4]

CN(NC(=O)CC(=O)NN(C)C(=S)c1ccccc1)C(=S)c1ccccc1
inactive: Potency [1] | Potency [2] | Potency [3] | Potency [4]

C/C=C(\C)C(=O)O[C@H]1[C@@H](O[C@]2(COC(=O)CC(C)C)O[C@H](COC(=O)C(C)C)[C@@H](OC(C)=O)[C@@H]2O)O[C@H](COC(C)=O)[C@@H](O)[C@@H]1O
inactive: Potency [1] | Potency [2] | Potency [4]
active: Potency [3] 4.46 µM

CC1CCC2C(C)(C)C(O)CCC2(C)C12Cc1c(O)cc3c(c1O2)CN=C3N (centres undefined)
inactive: Potency [1] | Potency [2] | Potency [3] | Potency [4]

COc1cc(C(O)C(CO)Oc2ccc(CCCO[C@@H]3O[C@@H](C)[C@H](O)[C@@H](O)[C@H]3O)cc2OC)ccc1O (some centres undefined)
inactive: Potency [1] | Potency [2] | Potency [3] | Potency [4]

CC1CCC2C(C(=O)O)=CC3C(O)C(C)(C)CC123 (centres undefined)
inactive: Potency [1] | Potency [2] | Potency [3] | Potency [4]

CC1CCC(=O)CC(O)C(O)CC(=O)O1 (centres undefined)
inactive: Potency [1] | Potency [2] | Potency [3] | Potency [4]

CC1CCC23COC(=O)C2=CC(O)CC3C1(C)CCC1=CC(=O)OC1O (centres undefined)
inactive: Potency [1] | Potency [2] | Potency [3] | Potency [4]

CCOC(=O)N1CCC(NCCNC(=O)c2ccccc2C)CC1
inactive: Potency [1] | Potency [2] | Potency [3] | Potency [4]

COc1cc(/C=C/CO)ccc1O[C@@H]1O[C@H](CO)[C@@H](O)[C@H](O)[C@H]1O
inactive: Potency [1] | Potency [2] | Potency [3] | Potency [4]

C=C1CCC2[C@@](C)(C=O)CCC[C@]2(C)[C@H]1CC/C(C)=C/CO (some centres undefined)
inactive: Potency [1] | Potency [2] | Potency [3] | Potency [4]

CC(=O)O[C@H]1[C@H](C)[C@@H](O)[C@H]2[C@@H]1C=C(C(=O)O)[C@H]1C[C@@H]3[C@H]([C@H]21)[C@H]1C(=O)O[C@@H]2CC[C@@]3(C)O[C@]1(O)[C@@H]2C
inactive: Potency [1] | Potency [2] | Potency [3] | Potency [4]

CC(C)=CCc1ccc(Oc2c(O)cc(C)cc2CO)c(C(=O)O)c1O
inactive: Potency [1] | Potency [2] | Potency [3] | Potency [4]

CC(/C=C/[C@]1(O)[C@@]2(C)CO[C@@]1(C)C[C@@H](O)C2)=C\C(=O)O[C@@H]1O[C@H](CO)[C@@H](O)[C@H](O)[C@H]1O
inactive: Potency [1] | Potency [2] | Potency [3] | Potency [4]

COC(=O)C1C(c2ccc(O)cc2)C(C(=O)OC)C1c1ccc(O)cc1 (centres undefined)
inactive: Potency [1] | Potency [2] | Potency [3] | Potency [4]

O=C(c1ccc(C#Cc2cccc(F)c2)cn1)N1CC2CC2C1 (centres undefined)
inactive: Potency [1] | Potency [2] | Potency [5] | Potency [4]

CC1[C@@H](O)[C@@H](O)C2[C@]3(C)C(C[C@H]4OC(=O)[C@H](O)[C@]1(O)[C@@]24C)C(C)(O)C[C@H](O)[C@H]3O (some centres undefined)
inactive: Potency [1] | Potency [2] | Potency [3] | Potency [4]

O=c1c2ccccc2nc2n1CCC2O (centres undefined)
inactive: Potency [1] | Potency [2] | Potency [3] | Potency [4]

N#Cc1ccc2[nH]c(O)c(-c3ccc(CN4CCOCC4)cn3)c2c1
inactive: Potency [1] | Potency [2] | Potency [3] | Potency [4]

CN1C(=O)c2ccccc2NC(=O)[C@]12O[C@@H]2c1cccc(O)c1
inactive: Potency [1] | Potency [2] | Potency [3] | Potency [4]

CC(C)CC(=O)OC[C@H]1O[C@@](COC(=O)CC(C)C)(O[C@H]2O[C@H](CO)[C@@H](O)[C@H](O)[C@H]2O)[C@@H](OC(=O)CC(C)C)[C@@H]1OC(=O)CC(C)C
inactive: Potency [1] | Potency [2] | Potency [3] | Potency [4]

COc1cc(COC2OC(CO)C(O)C(O)C2O)cc(OC)c1O (centres undefined)
inactive: Potency [1] | Potency [2] | Potency [3] | Potency [4]

COC(=O)C1=CO[C@@H](O[C@@H]2O[C@H](COC(=O)/C=C/c3cc(OC)c(O)c(OC)c3)[C@@H](O)[C@H](O)[C@H]2O)[C@@H]2C(CO)=CC[C@H]12
inactive: Potency [1] | Potency [2] | Potency [3] | Potency [4]

From PubChem BioAssay (NCATS)
